# Shown are actives, neighbours in structure and some others; about 4.9% of the full set was active somewhere.
# Calb FLC – C. albicans growth inhibition with fluconazole, primary screen, CaCi-2 strain, Alamar Blue fluorescence; C. albicans CaCi-2 (fluconazole-resistant clinical isolate) + fluconazole, 48 h; growth inhibition, % (test concentration not listed); actives 0.57% (n = 300,000);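 active = growth inhibition above about 58% in most replicates, limit read from the data, passing the limit was not always enough; inconclusive = exactly half the replicates above a set limit; inactive = most replicates below a set limit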;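 also: all wells also contain fluconazole at 8 µg/ml as a sub-toxic cotreatment; 0% = median of DMSO wells and 100% = median of geldanamycin control wells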
# Mdm2-MdmX inh – inhibitors of human Mdm2-MdmX association, primary screen, cell-based, luminescence, split luciferase, SaOS-2, uHTS | actives 3% (n = 330,000) | SaOS-2 split-luciferase Mdm2/MdmX complementation | Protein Mdm4 (Homo sapiens) + E3 ubiquitin-protein ligase Mdm2 (Homo sapiens), … | inhibition, % at 8 µM;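 active = inhibition of at least 50% at 8 µM in the primary screen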
# PP1 inh – PP1-alpha phosphatase inhibitors, primary screen, counter-screen for PP5 inhibitor project, biochemical, fluorescence, OMFP substrate, single point | Serine/threonine-protein phosphatase PP1-alpha catalytic subunit (Homo sapiens), P62136 | purified PP1alpha | inhibition, % at 6.7 µM | actives 0.9% (n = 320,000);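 active = inhibition above the mean inhibition of all tested compounds plus 3 SD, computed separately for each screening campaign, cut at about 15% in these data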
# Target sequence (P62136 whole entry, looked up): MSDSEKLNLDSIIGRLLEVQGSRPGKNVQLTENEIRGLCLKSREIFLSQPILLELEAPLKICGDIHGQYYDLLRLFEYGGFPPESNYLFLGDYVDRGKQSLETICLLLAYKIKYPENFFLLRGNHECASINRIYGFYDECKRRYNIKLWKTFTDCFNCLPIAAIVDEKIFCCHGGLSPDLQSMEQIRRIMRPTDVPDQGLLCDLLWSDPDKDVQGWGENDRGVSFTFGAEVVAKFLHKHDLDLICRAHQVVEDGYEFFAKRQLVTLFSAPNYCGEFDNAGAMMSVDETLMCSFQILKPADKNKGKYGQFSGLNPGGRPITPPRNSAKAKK
# CSC inhib – cancer stem cell viability inhibitors, primary screen, luminescence; AID 2717, 2010; inhibition, % at 7.5 µM; cancer stem cell-like cells viability; actives 1.1% (n = 300,000); in the data active = inhibition above about 75%; inconclusive = no clear call, values can overlap the other calls; tested in HMLE shEcad cells
# PP5 primary – PP5 phosphatase inhibitors, primary screen, biochemical, fluorescence. inhibition, % at 6.7 µM. AID 1987, 2009. Serine/threonine-protein phosphatase 5 (Homo sapiens), P53041. actives 0.18% (n = 320,000). purified PP5c, OMFP substrate fluorescence;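 active = inhibition above the campaign's mean inhibition across all tested compounds plus 3 SD, cut at about 9.5% in these data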;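 also: 0% = DMSO only and 100% = 100 µM cantharidin control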
# Beta apoptosis – inhibitors of cytokine-induced beta cell apoptosis, primary screen, luminescence; INS-1E cytokine-induced death, ATP luminescence, 48 h; percent of positive-control rescue, neutral wells zero; protection from apoptosis, % (no concentration beside the values); actives 0.8% (n = 300,000);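 active = Every replicate reaches about 75%, or at least half do and their mean reaches it too, limit read from the data; inconclusive = At least half of replicates reach the limit but their mean does not; inactive = Under half of replicates reach the limit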;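 also: 0% = cytokine-treated negative control wells and 100% = positive control rescue; higher means more ATP so stronger rescue from cytokine killing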
# The depositor's hits bear a star; u = inconclusive; x = not tested or not shown.
SMILES,Calb FLC,Mdm2-MdmX inh,PP1 inh,CSC inhib,PP5 primary,Beta apoptosis
O=C(N/N=C/c1cc(Br)c(Br)o1)c1ccc2c(c1)OCCO2,85*,-19,4,10,-1,-4
O=C(Nc1ccnn1C1CCN(C(=O)Cc2ccccc2F)CC1)C1CC1,-3,7,1,-7,4,5
CN(Cc1c(C(=O)N/N=C/c2cc(F)ccc2F)nnn1-c1nonc1N)C1CCCCC1,x,12,2,2,1,-2
Cc1nc(NC(=O)C2CC2)sc1C(=O)Nc1cccc(Cl)c1,39,16,x,34,x,6
CC1=CC(C)(C)N(C(=O)CSc2nnc(-c3ccc(C)cc3)o2)c2ccc(C)cc21,-5,40,1,x,4,82*
Cc1cc2cc(C)c3nnc(SCC(=O)NCc4ccco4)n3c2cc1C,-1,26,-4,-13,2,1
C/C(=C\C1CCCCC1)C(NC(=O)c1ccc(C(F)(F)F)cc1)c1ccc(-c2ccccc2)cc1 (configuration not stated),-2,21,-6,-15,-1,3
Cc1ccc2c(c1)N(C(=O)CCC(=O)NCCCN1CCC(Cc3ccccc3)CC1)CCO2,2,37,-4,3,-2,99*
Cc1cc(C(=O)COC(=O)c2ccccc2NCCO)c(C)n1CC1CCCO1 (configuration not stated),-5,5,-4,17,4,-5
Cc1nn2c([nH]c(=O)c3ccccc32)c1C=O,83*,4,-3,-6,-1,-2
CC(CCN1CCN(CCO)CC1)c1ccccc1 (configuration not stated),-12,16,-1,4,-1,-7
Nc1ccc(N2CCCCC2)c2nonc12,9,-14,17*,6,11*,7
COCCC1CCCCN1C(=O)c1cc(COc2ccc(-n3cncn3)cc2)on1 (configuration not stated),3,24,0,-13,1,87*
O=C(Nc1nnc(SCc2c(Cl)cccc2Cl)s1)c1ccc2ncsc2c1,-1,5,1,17,0,-2
COc1ccc(-c2oc3cc(O)c(OC)c(O)c3c(=O)c2OC)cc1,-4,27,-2,-7,7,x
CC(C)c1nc(-c2ccccc2)c(-c2ccccc2)[nH]1,-15,7,5,-3,0,88*
Cc1ccccc1CN1CCN(C(=O)c2cc(-c3ccncc3)nc3ccccc23)CC1,0,28,-2,17,2,-1
CC1=NN(c2ccccc2)C(=O)/C1=C\C=C1\N(C)c2ccccc2C1(C)C,-1,18,7,79*,8,19
COc1ccc(-c2sc3ccc(OC)cc3c2C#CCCO)cc1,3,11,-1,99*,-5,7
O=C(OCC(=O)c1c[nH]c2ccccc12)c1cc(Br)ccc1O,8,-20,0,-1,3,-2
CCCC(=O)N(Cc1cc(=O)[nH]c2ccccc12)c1ccc(OC)cc1,1,15,3,-12,-4,3
Cc1c(C(=O)N(C)c2ccc(Cl)cc2)cnn1-c1ccccc1,-14,-24,-1,-10,4,-1
O=C(CCS(=O)(=O)c1ccccc1)Nc1nnc(C(F)(F)F)s1,97*,-9,2,10,1,-3
CC(C)N1CC(O)=C(c2nc3ccccc3[nH]2)C1=N,0,1,0,0,2,-1
CN1CCN(c2ccc(C(=O)c3ccccc3)cc2[N+](=O)[O-])CC1,10,10,-1,83*,0,-6
SMILES,Calb FLC,Mdm2-MdmX inh,PP1 inh,CSC inhib,PP5 primary,Beta apoptosis
Cn1c2c(c(=O)n(C)c1=O)C(c1ccc(Cl)cc1)C(C#N)=C(N)O2 (configuration not stated),-3,25,4,-7,0,-18
O=c1cc(NS(=O)(=O)c2ccccc2)nc(SCc2ccc(Cl)cc2)[nH]1,x,x,-2,88*,3,5
O/N=C/c1ccnc(SCc2ccc(Cl)cc2)n1,12,16,-3,80*,3,x
CN(C)c1cc(N/N=C/c2ccc(Cl)cc2)nc(N(C)C)n1,98*,x,x,x,x,x
CCOc1ccccc1NC(=O)C1CCN(C(=O)C2CC(=O)N(c3ccc(C)cc3)C2)CC1 (configuration not stated),1,20,0,-18,3,-3
CCOc1cc(C(=S)N2CCCC2)ccc1O,5,16,0,6,4,-2
COc1cc(C(=O)NC(C)c2cc(C)ccc2C)ccc1OCC(=O)N1CCOCC1 (configuration not stated),x,19,-3,x,1,-5
O=[N+]([O-])c1cccc(-c2csc(Nc3ccccc3)n2)c1,-29,-80,0,94*,2,10
Cc1ccc(C2C3CSCC=C3C(C#N)=C(N)C2(C#N)C#N)cc1 (configuration not stated),90*,0,-4,6,1,-5
COc1cc(/C=N/NC(=O)c2ccccn2)ccc1OC(=O)c1ccc(Br)cc1,0,10,5,-10,3,-6
COc1cc(OC)cc(N2C(=O)CC(N3CCC(C(=O)N4CCCCC4)CC3)C2=O)c1 (configuration not stated),-16,15,x,3,x,6
CC(=O)NC1=NN(C(C)=O)C(c2ccco2)S1 (configuration not stated),-6,20,-5,-12,0,1
CCn1c2ccccc2c2cc(NC(=O)c3cc(OC)cc(OC)c3)ccc21,-11,43,2,84*,6,70
CC(C)c1ccc(-c2cc(C(=O)N3N=C(C(F)F)CC3(O)C(F)F)c3ccccc3n2)cc1 (configuration not stated),3,24,0,112*,1,38
Cc1ccc(-c2cc(C(=O)Nc3cnn(C45CC6CC(CC(C6)C4)C5)c3)no2)cc1,0,6,-5,-11,2,5
COc1cccc(CN2CCNC(=O)C2CC(=O)NC2CCCC2)c1OC (configuration not stated),-10,-1,1,0,1,-2
CCOc1ccc(N2CC(C(=O)Nc3nnc(Cc4ccc(OC)cc4)s3)CC2=O)cc1 (configuration not stated),-6,19,16*,-4,3,-5
O=C1c2ccccc2C(=O)N1c1ncc(Cc2ccc(Cl)cc2)s1,x,x,8,-1,0,-6
COc1cccc(CNc2cccc3cccnc23)c1O,-19,4,3,12,4,14
Oc1c(Br)cc(Br)cc1C=Nc1ccc2[nH]ncc2c1,12,30,90*,-8,2,-4
CC1CCCCC1NC(=O)/C(C#N)=C/c1ccccc1F (configuration not stated),-2,27,-2,81*,1,6
COCCN1C(=O)C(O)=C(C(=O)c2ccco2)C1c1cccc(Oc2ccccc2)c1 (configuration not stated),99*,24,25*,7,1,-1

# Screening data from PubChem BioAssay.
